Measured values as given in PubChem BioAssay.
The source made the active and inactive calls. Unless noted, no stated cut-off is given here; in the data, active means inhibition above about 80%; inactive means the rest.

Key:
[1] = viability loss with induced miR-34 in A549 – imaging, A549 dox-inducible miR-34, nuclei and caspase counts, primary screen (AID 1347080;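 active means compounds whose cell count with miR-34 switched on is under 0.7 times the count with it off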); conditions: A549 miR-34 inducible, Hoechst nuclei count, 48 h
[2] = MELAS cybrid and Rieske KO viability enhancers – cell-based, MELAS cybrids, Rieske KO mouse fibroblasts, CellTiter-Glo, primary screen (AID 1508586;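 active means mean z-score across replicates of 1.96 or higher in either the MELAS or the Rieske mutant cell line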;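 further: z relative to plate mean and SD of compound and empty wells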); conditions: low glucose
[3] = growth inhibition, single agent or in combination, cell-based, chromothripsis tumors, cisplatin or BGB combos (AID 1671449); conditions: LFS_MB_P medulloblastoma cells;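 further: cells exposed for 96 hours; 0% = vehicle DMSO and 100% = killing by high DMSO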
[4] = growth inhibition, single agent and combos, cell-based, chromothripsis tumors, cisplatin or BGB combos (AID 1671450); conditions: HDN33 neuroblastoma cells, stronger effect = higher value;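 further: cells exposed to compound for four days; 0% = vehicle DMSO and 100% = cell killing by high DMSO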
[5] = growth inhibition, single agents and combos, ICB984, cell-based, cisplatin or BGB combos, synergistic combos for chromothripsis tumors (AID 1671451; call rule not given here;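 further: cells exposed for 96 hours before readout; 0% = vehicle DMSO and 100% = killing by high DMSO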); conditions: ICB984 medulloblastoma cells, drug combinations, stronger effect = higher value
[6] = growth inhibition, single agents and combos, LFS_MB_1R, cell-based, cisplatin or BGB combos, synergistic combos for chromothripsis tumors (AID 1671452); conditions: LFS_MB_1R medulloblastoma cells, stronger effect = higher value;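 further: cells exposed for 96 hours before readout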
[7] = growth inhibition, single agents and combos, HTB85, cell-based, BGB or cisplatin IC20 combos, synergistic combos for chromothripsis tumors (AID 1671453); conditions: HTB85 osteosarcoma cells, drug combinations, stronger effect = higher value;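 further: cells exposed for 96 hours before readout; 0% = vehicle DMSO and 100% = high DMSO killing control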
[8] = growth inhibition, single agents and combos, CRL2098, cell-based, BGB or cisplatin IC20 combos, synergistic combos for chromothripsis tumors (AID 1671454); conditions: CRL2098 osteosarcoma cells, drug combinations, stronger effect = higher value;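 further: cells exposed for 96 h before readout; 0% = vehicle DMSO and 100% = killing by high DMSO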
[9] = growth inhibition, single agents and combos, HD-MB03, cell-based, BGB or cisplatin IC20 combos, synergistic combos for chromothripsis tumors (AID 1671455; in the data active means inhibition above about 83%;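 further: 0% = vehicle DMSO and 100% = high DMSO as cytotoxic control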); conditions: HD-MB03 medulloblastoma cells, stronger effect = higher value
[10] = growth inhibition, single agents and combos, UWB1.289, cell-based, BGB or cisplatin combos, synergistic combos for chromothripsis tumors (AID 1671456); conditions: UWB1.289 ovarian carcinoma cells, stronger effect = higher value;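 further: cells exposed to compound for four days; 0% = vehicle DMSO and 100% = killing by high DMSO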
[11] = growth inhibition, single agents and combos, LFS_MB_2R, cell-based, cisplatin combos, synergistic combos for chromothripsis tumors (AID 1671457); conditions: LFS_MB_2R medulloblastoma cells, stronger effect = higher value;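 further: cells exposed to compound for four days before readout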
[12] = growth inhibition, MDA-MB-436, cell-based, BGB or cisplatin combos, synergistic combos for chromothripsis tumors (AID 1671458; call rule not given here;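 further: cells exposed for 96 hours; 0% = vehicle DMSO and 100% = killing by high DMSO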); conditions: MDA-MB-436 breast carcinoma growth inhibition, drug combinations, stronger effect = higher value
[13] = UWB1.289_BRCA1 ovarian cancer growth, cell-based, BGB or cisplatin combinations (AID 1671459); conditions: UWB1.289 BRCA1 ovarian carcinoma, drug combinations, stronger effect = higher value
[14] = drug combination toxicity in non-malignant astrocytes – cell-based, BGB or cisplatin IC20 combos, cytotoxicity control for chromothriptic childhood tumor combination screen (AID 1671460); conditions: Human astrocytes, viability inhibition, drug combinations, at 0.5 µM, stronger effect = higher value;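 further: cells exposed to compounds for 96 hours before viability readout; 0% = vehicle and 100% = killing control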
[15] = BT084 cell growth, single and combined drugs, ICGC_MB145, cisplatin and BGB IC40 combos (AID 1671461); conditions: BT084 medulloblastoma cells, drug combinations, stronger effect = higher value;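 further: cells exposed to drugs for 96 hours; 0% = vehicle DMSO and 100% = high DMSO full killing control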
[16] = RCMB18 cell growth, single agent and combined, cisplatin and BGB IC40 combos (AID 1671462); conditions: RCMB18 medulloblastoma cells, stronger effect = higher value;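 further: cells exposed to compound for four days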
[17] = CRL1545 cell growth, single agent and combined, cisplatin and BGB IC20 combos (AID 1671464); conditions: CRL1545 osteosarcoma cells, stronger effect = higher value;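 further: cells exposed to compound for 96 hours before readout; 0% = vehicle DMSO and 100% = high DMSO killing control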
[18] = measured here: combination with BGB IC40, at 0.05 µM
[19] = measured here: with BGB IC20 combination, at 0.5 µM
[20] = measured here: with cisplatin IC20 combination, at 0.5 µM
[21] = measured here: combination with cisplatin, at 0.5 µM
[22] = measured here: combination with cisplatin, at 5 µM

In the case of `CC1CN(c2c(F)c(N)c3c(=O)c(C(=O)O)cn(C4CC4)c3c2F)CC(C)N1` (centres undefined), the fold change ([1]; stronger effect = lower value, cell number ratio, induced over uninduced) is reported as 0.949 (inactive), the fold change ([1]; measured here: relative caspase fold change +Dox/-Dox) is reported as 1.47 and the cell count ([1]; measured here: total cells with miR-34 induction, stronger effect = lower value) is reported as 8380. The cell count ([1]; measured here: total cells without miR-34 induction) was 8840, the z-score ([2]; MELAS cybrid survival, CellTiter-Glo 48 h, stronger effect = higher value) was -0.385 (inactive) and the z-score ([2]; Rieske KO mouse fibroblast survival, CellTiter-Glo 72 h) was 0.474. For the same molecule, the inhibition ([3]; at 0.5 µM, stronger effect = higher value) was -8.35% (inactive), the inhibition ([3]; measured here: combination with BGB IC20, at 0.005 µM) was -4.46% and the inhibition ([3]; measured here: combination with BGB IC40, at 0.005 µM) was -31.5%. For the same molecule, the inhibition [3, 18] was -15.2%, the inhibition ([3]; measured here: combination with cisplatin, at 0.5 µM, stronger effect = higher value) was -6.19% and the inhibition ([3]; measured here: combination with cisplatin, at 5 µM, stronger effect = higher value) was -16.6%. The inhibition ([4]; BGB combo, at 5 µM) was 12%, the inhibition ([4]; at 0.5 µM) was -0.91% (inactive) and the inhibition ([4]; cisplatin combo, at 5 µM) was -6.01%. For the same molecule, the inhibition [4, 19] was 11.5%, the inhibition [4, 20] was -1.5% and the inhibition ([4]; single agent, at 5 µM) was 6.32%. It also gave an inhibition ([5]; BGB IC20 combo, at 0.005 µM) of -1.67%, an inhibition ([5]; BGB IC40 combo, at 0.005 µM) of 11% and an inhibition ([5]; BGB IC40 combo, at 0.05 µM) of -1.88%. The inhibition ([5]; at 0.5 µM) was 7.87% (inactive), the inhibition ([5]; cisplatin combo, at 0.05 µM) was -1.88% and the inhibition ([5]; cisplatin combo, at 0.5 µM) was 11.3%. The inhibition ([5]; cisplatin combo, at 5 µM) was 13.8%, the inhibition ([5]; measured here: 5 uM single agent, at 5 µM) was -29.6% and the inhibition ([6]; at 0.5 µM) was -11.6% (inactive). For the same molecule, the inhibition [6, 18] was 17.7%, the inhibition [6, 21] was -11.6% and the inhibition [6, 22] was 6.53%. The inhibition ([7]; at 0.5 µM) was -1.44% (inactive), the inhibition ([7]; measured here: with BGB IC20, at 0.5 µM) was -7.64% and the inhibition ([7]; measured here: with BGB IC20, at 5 µM) was 3.84%. It also gave an inhibition ([7]; measured here: with cisplatin IC20, at 0.5 µM) of -9.9%, an inhibition ([7]; measured here: with cisplatin IC20, at 5 µM) of -0.774% and an inhibition ([7]; single agent, at 5 µM) of 7.58%. For the same molecule, the inhibition ([8]; at 0.5 µM) was 10.8% (inactive), the inhibition ([8]; measured here: combination with BGB at IC20, at 0.5 µM) was -2.31% and the inhibition ([8]; measured here: combination with cisplatin at IC20, at 0.5 µM) was 38.8%. The inhibition ([9]; at 0.5 µM) was -2.01% (inactive), the inhibition ([9]; measured here: combo with BGB at IC20, at 0.5 µM) was -4.41% and the inhibition ([9]; measured here: combo with cisplatin at IC20, at 0.5 µM) was 2.33%. The inhibition ([10]; at 0.5 µM) was 8.04% (inactive), the inhibition ([10]; measured here: inhibition with BGB combination, at 0.05 µM) was 0.724% and the inhibition ([10]; measured here: inhibition with cisplatin combination, at 0.05 µM) was -2.03%. The inhibition ([11]; at 0.5 µM) was -6.3% (inactive), the inhibition [11, 21] was -7.26% and the inhibition [11, 22] was 2.01%. For the same molecule, the inhibition ([12]; at 0.5 µM) was -9.1% (inactive), the inhibition ([12]; measured here: BGB combination, at 0.5 µM) was -2.77% and the inhibition ([12]; measured here: BGB combination, at 5 µM) was -17.3%. For the same molecule, the inhibition ([12]; measured here: cisplatin combination, at 0.5 µM) was -22.6%, the inhibition ([12]; measured here: cisplatin combination, at 5 µM) was -5.2% and the inhibition ([13]; BGB combination, concentration series, at 5 µM) was 10.9%. The inhibition ([13]; at 0.5 µM) was 7.45% (inactive), the inhibition ([13]; cisplatin combination, concentration series, at 5 µM) was 7.13% and the inhibition [14] was -1.22% (inactive). The inhibition ([14]; measured here: combo with BGB IC20) was 2.7%, the inhibition ([14]; measured here: combo with cisplatin IC20) was -10.7% and the inhibition ([15]; at 0.5 µM) was -22.6% (inactive). For the same molecule, the inhibition ([15]; cisplatin combination, at 0.5 µM) was -28.7%, the inhibition ([15]; cisplatin combination, at 5 µM) was -70.7% and the inhibition ([15]; measured here: BGB IC40 combination 0.05 uM, at 0.05 µM) was 2.3%. For the same molecule, the inhibition ([15]; single agent, at 5 µM) was -7.96%, the inhibition ([16]; at 0.5 µM) was -6.55% (inactive) and the inhibition ([16]; cisplatin combo, at 5 µM) was 2%. The inhibition ([16]; measured here: BGB IC40 combination, at 0.05 µM) was 11.2%, the inhibition [16, 21] was -22.2% and the inhibition ([16]; single agent, at 5 µM) was -18.8%. The inhibition ([17]; at 0.5 µM) was -2.34% (inactive), the inhibition [17, 19] was 14.7% and the inhibition [17, 20] was -10.9%. The inhibition ([17]; single agent, at 0.05 µM) was 39.2% and the inhibition ([17]; single agent, at 5 µM) was 26.7%.
